Measurements published in PubChem BioAssay (NCI).
The panel holds about 83,000 compounds, 20% with a hit somewhere; the sample as a whole holds those more often.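 Note: values are percent growth. 100 is the growth of untreated cells, values between 100 and 0 indicate rising inhibition; between -100 and 0 indicates cell death.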 Activity calls are given as the source filed them. The calls were made as follows: active = growth percent below 10; inactive = the rest.

Each compound was assayed on SK-MEL-5 melanoma (assay: NCI-60 one-dose screen, 48 h (100 = growth as untreated, 0 = no growth, -100 = all killed)). Conditions: 10 µM unless noted.
For `Cc1ccc(-c2nn(-c3ccccc3)cc2C=C2C(=O)ON=C2C(C)C)cc1`, the growth was 87.1% (inactive).
`CC(C)n1cnc2c(=S)nc[nH]c21` was tested, and the growth was 103% (inactive).
With `CN1C(=O)/C(=C/c2ccc(C(=O)Nc3ncc(Cc4ccc(Cl)cc4)s3)cc2)SC1=S` the growth was 26.2% (inactive).
For `O=C(Nc1ccc(NC(=O)c2cc(=O)[nH]c3ccccc23)cc1)Nc1cccc(C(F)(F)F)c1`, the growth was 69.9% (inactive).
With `O=C(NCCCCNC(=O)OCc1ccc2c(Cl)cc(Cl)c(O)c2n1)OCc1ccc2c(Cl)cc(Cl)c(O)c2n1` the growth was -46.4% (active).
In the case of `CCC(C)N(c1ccc(Cl)cc1)c1nc(-c2ccc(Br)cc2)cs1` (stereo unspecified), the growth is reported as 104% (inactive).
`COc1cc(-n2cc(-c3cc(O)c(C/C=C(\C)CCC=C(C)C)c(O)c3)nn2)cc2c1O[C@]1(C)CC[C@@H](O)C(C)(C)[C@H]1C2` was tested, and the growth was -61.4% (active).
For `C=CCn1c(SCC(=O)Nc2ccc(C(=O)/C=C/c3ccc(Cl)cc3)cc2)nnc1-c1cc(-c2ccc(S(N)(=O)=O)cc2)nc2ccccc12`, the growth was 76.8% (inactive).
`Clc1ccc2c(c1)N(c1ncnc3ccc(-c4cnc5[nH]ncc5c4)cc13)CC2` was tested, and the growth was 46.5% (inactive).
In the case of `O=C(Nc1ccc(-c2nc(N3CCOCC3)c3cccn3n2)cc1)Nc1cccnc1`, the growth is reported as -71.5% (active).
In the case of `CCc1ccc(Oc2cn[nH]c2-c2ccc(OCCc3ccc(F)cc3)cc2O)cc1`, the growth is reported as 97.5% (inactive).
With `C#Cc1cccc(Nc2ncnc3ccc(-c4cnc(N)nc4)cc23)c1` the growth was 32.7% (inactive).
For `Oc1c(Cl)cc(Cl)c2ccc(Cn3cc(-c4cc(C(F)(F)F)cc(C(F)(F)F)c4)nn3)nc12`, the growth was 92.6% (inactive).
For `COc1cc(N2C(=O)[C@H](O)C2c2ccc(SC)cc2)cc(OC)c1OC` (stereo partly specified), the growth was -13.8% (active).
In the case of `OCCCC1CCN(C(Cc2ccccc2)c2ccccc2)CC1` (stereo unspecified), the growth is reported as 101% (inactive).
In the case of `CNC(=O)c1c(NC(=O)c2ccc(C(F)(F)F)cc2)sc2c1CCC(=O)C2`, the growth is reported as -71.6% (active).
In the case of `CC/C(=C(/c1ccc(Cl)cc1)c1ccc(OCCN2CCCC2)cc1)c1ccc(OC)cc1`, the growth is reported as 66% (inactive).
`O=C1Nc2ccccc2/C1=C\c1nc(-c2ccccc2F)n2ccccc12` was tested, and the growth was 37.8% (inactive).
`Cc1cc(=O)[nH]c2c(C#N)cnn12` was tested, and the growth was 99.4% (inactive).
`COc1ccc(C/C(C)=C(/c2ccc(OCCN3CCCCC3)cc2)c2ccc(OC(=O)NCc3ccccc3)cc2)cc1` was tested, and the growth was -100% (active).
`COc1ccc(CC(C#N)c2cc3ccccc3[nH]2)cc1` (stereo unspecified) was tested, and the growth was 91.6% (inactive).
With `N#CC1CCc2c(c(-c3cn[nH]c3C(F)(F)F)nc3c(F)cc4[nH]ncc4c23)C1` (stereo unspecified) the growth was 6.54% (active).
With `Cn1ccnc1C(=O)C(=O)Nc1ccc(CC(=O)Nc2ccccc2)cc1` the growth was 101% (inactive).
`Cc1ccc(/C=N/Nc2nc(Nc3ccccc3)nc(-n3nc(C)cc3C)n2)cc1` was tested, and the growth was -12.6% (active).
In the case of `Cc1nc2ncnc(Cl)c2[nH]1`, the growth is reported as 104% (inactive).
In the case of `COc1ccc2[nH]cc(-c3nc(-c4c[nH]c5ccncc45)cs3)c2c1`, the growth is reported as 43.3% (inactive).
